# Experimental data reported in the supplement of paper PMC6555819.
# How the values were obtained:
# Assay in all cases: PBM binding z-score (relative to random genomic background probes); higher = stronger binding; sequences stand for … in GC…GCGATTGACAGCGTAGAATGAAGG
# [1] = test system: FXR:RXRa (NR concentration 270 nM, RXRa partner concentration 90 nM)
# Procedure, shortened: (§1)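 Regression normalization was applied to scanned fluorescence from custom Agilent 4×180K protein-binding microarrays. Before scanning, arrays were incubated 1 h with ligand-free nuclear receptor dimers, and binding was detected with antibodies against each partner (one per run). Binding z-scores use the random background probes as reference.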
# [2] = test system: LXRa:RXRa (NR concentration 270 nM, RXRa partner concentration 90 nM)
# Procedure, shortened: as §1
# [3] = test system: LXRa homodimer (NR concentration 270 nM)
# Procedure, shortened: as §1
# [4] = test system: LXRb:RXRa (NR concentration 270 nM, RXRa partner concentration 90 nM)
# Procedure, shortened: as §1
# [5] = test system: LXRb homodimer (NR concentration 270 nM)
# Procedure, shortened: as §1
# [6] = test system: PPARa:RXRa (NR concentration 270 nM, RXRa partner concentration 90 nM)
# Procedure, shortened: as §1
# [7] = test system: PPARg:RXRa (NR concentration 180 nM, RXRa partner concentration 90 nM)
# Procedure, shortened: as §1
# [8] = test system: PPARg:RXRa 270nM:90nM, anti-RXR (NR concentration 270 nM, RXRa partner concentration 90 nM)
# Procedure, shortened: as §1
# [9] = test system: PPARg:RXRa 30nM:10nM, anti-RXR (NR concentration 30 nM, RXRa partner concentration 10 nM)
# Procedure, shortened: as §1
# [10] = test system: PPARg:RXRa 90nM:30nM, anti-RXR (NR concentration 90 nM, RXRa partner concentration 30 nM)
# Procedure, shortened: as §1
# [11] = test system: PPARg:RXRa DBDmut IVT, anti-RXR (DBD mutation: RXRa K156A/R161A, NR concentration 270 nM, RXRa partner concentration 90 nM)
# Procedure, shortened: as §1
# [12] = test system: PPARg:RXRa IVT, anti-PPARg (NR concentration 270 nM, RXRa partner concentration 90 nM)
# Procedure, shortened: as §1
# [13] = test system: PPARg DBDmut:RXRa IVT, anti-PPARg (DBD mutation: PPARg1 K132A/R137A, NR concentration 270 nM, RXRa partner concentration 90 nM)
# Procedure, shortened: as §1
# [14] = test system: PPARg DBDmut IVT, anti-PPARg (DBD mutation: PPARg1 K132A/R137A, NR concentration 270 nM)
# Procedure, shortened: as §1
# [15] = test system: PPARg homodimer (NR concentration 180 nM)
# Procedure, shortened: as §1
# [16] = test system: PXR:RXRa (NR concentration 270 nM, RXRa partner concentration 90 nM)
# Procedure, shortened: as §1
# [17] = test system: PXR homodimer (NR concentration 270 nM)
# Procedure, shortened: as §1
# [18] = test system: RARa:RXR (NR concentration 270 nM, RXRa partner concentration 90 nM)
# Procedure, shortened: as §1
# [19] = test system: RARa homodimer (NR concentration 270 nM)
# Procedure, shortened: as §1
# [20] = test system: RARb:RXRa (NR concentration 270 nM, RXRa partner concentration 90 nM)
# Procedure, shortened: as §1
Sequence,PBM binding z-score [1],PBM binding z-score [2],PBM binding z-score [3],PBM binding z-score [4],PBM binding z-score [5],PBM binding z-score [6],PBM binding z-score [7],PBM binding z-score [8],PBM binding z-score [9],PBM binding z-score [10],PBM binding z-score [11],PBM binding z-score [12],PBM binding z-score [13],PBM binding z-score [14],PBM binding z-score [15],PBM binding z-score [16],PBM binding z-score [17],PBM binding z-score [18],PBM binding z-score [19],PBM binding z-score [20]
AATAGAGGGTCATCGTAGGCCAGAGTACGCACAG,6.8,6.19,1.56,3.89,0.604,5.5,5.46,5.11,2.13,3.89,3.35,4.01,0.835,0.46,2.99,4.34,0.066,4.67,1.33,4.25
AGAATGAGGTTAAGATCAGGTAAACAGAATACAT,2.45,4,-0.00313,2.24,-0.136,3.9,2.61,2.31,0.859,1.75,2.37,2.93,1.7,0.933,0.782,1.52,0.259,2.3,0.662,1.98
ATATGTAGGTTCTCGGGTCATTCAGTTTGCGCAT,2.58,2.33,1.35,2.78,0.765,3.89,3.39,3.71,1.14,2.94,4.81,4.65,1.63,2.01,1.96,4.05,8.95,3.37,1.01,2.15
ATCTCTAGGTAACCAAGTTCATTGAATGCCGAAC,0.729,2.12,2.71,1.66,1.1,2.14,1.04,1.24,0.578,0.937,3.59,3.08,1.78,1.57,1.37,3.97,7.05,1.72,1.19,1.75
TGTCAAAGTTCAAAGGTAAAGTAAGTATCCACAC,7.42,6.49,3.99,4.8,1.68,5.87,8.7,7.81,5.23,7.51,0.197,4.58,1.35,1.98,3.26,5.75,3.72,5.81,1.83,5.07
TGAATGAGCTTATAAGATCAGGGAACGTTGCAAA,-0.538,-0.891,-0.553,-0.584,-0.76,-0.485,-0.117,-0.382,0.0852,-0.46,-1.43,-0.528,0.471,0.179,-0.626,-0.456,-0.325,-0.125,-0.206,-1.12
TCTTGTTGGTCACGGAGGTCACACACGACGGGTA,3.76,3.86,3.29,3.62,2.2,4.14,3.58,4.44,3.5,4.07,2.92,4.57,2.15,2.59,4.65,5,2.43,5.34,3.1,4.17
ATCTCTAGGTAAAGATAGTGCAGTGAATGCAAAT,0.222,1.16,0.00124,0.147,0.236,0.141,0.354,0.233,0.0457,0.565,1.33,1.62,0.773,0.751,-0.52,-0.0642,-0.041,0.189,0.661,-0.164
CATCCAAGGTCAAGGTCAGTGAAAGAGACTCGAA,7.77,6.14,2.48,5.1,2.11,6.02,7.17,6.56,3.3,5.45,3.78,5.22,1.93,0.636,4.53,4.84,1.77,5.12,1.98,5.77
ACTATTAGTTGAGACGAGGGCAACCGATAGGTTG,0.538,0.128,0.022,0.22,0.0471,0.636,0.774,0.555,0.376,0.316,0.0589,0.536,0.785,0.574,0.059,1.64,0.413,0.859,0.982,1.24
ATCGGAAGGTCGTGAGGTGAGTATACAGAAAGGC,2.73,1.85,0.212,1.69,0.0341,3.13,1.68,1.63,0.466,0.932,-0.372,1.37,-0.0584,0.491,1.77,1.71,0.639,2.72,1.05,2.83
TCTATTAGTAGAAGGGCAACCGACGAGTCCGTTT,0.288,0.212,0.0189,0.17,-0.103,0.688,0.23,1.93,3.29,2.44,1.9,0.562,0.63,-0.0614,0.492,0.479,0.325,0.693,0.276,1.36
CCGACTGGGGCAGAAAGGTTACGATACCATCCGG,0.702,0.832,-0.247,1.01,-0.887,2.34,2.25,3.05,0.964,2.25,1.98,2.35,-0.302,-0.0493,1.17,1.39,-0.337,1.72,-0.00415,1.92
TCTGCTAGGTCACTTGGTCAGCTAACGAGCTGCC,2.56,2.03,-0.292,1.38,0.874,2.97,2.53,3.31,1.62,2.28,4.06,4.55,2.55,1.22,0.811,0.889,-0.812,1.93,-0.792,3.81
